Screening data: PubChem BioAssay, several laboratories
697 NFkB inh: lowers PMA/ionomycin-induced NF-kB signal in 697 B cells. 697 B-cell NF-kB luciferase reporter, 16 h. inhibition, % at 4 µM. actives 0.33% (n = 330,000). AID 435022; in the data active = inhibition above about 35%
Jurkat NFkB inh: lowers PMA/ionomycin-induced NF-kB signal in Jurkat cells. PMA/ionomycin-induced NF-kB luciferase reporter, luminescence. inhibition, % at 4 µM. actives 0.53% (n = 330,000). AID 435003; in the data active = inhibition above about 50%
Mdm2 MdmX PPI: disrupts the human Mdm2-MdmX interaction; O15151+Q00987; SaOS-2 split-luciferase Mdm2/MdmX complementation, luminescence; inhibition, % at 8 µM; actives 3% (n = 330,000);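 active = inhibition of at least 50% at 8 µM in the primary screen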
Target sequence (O15151 whole entry, looked up): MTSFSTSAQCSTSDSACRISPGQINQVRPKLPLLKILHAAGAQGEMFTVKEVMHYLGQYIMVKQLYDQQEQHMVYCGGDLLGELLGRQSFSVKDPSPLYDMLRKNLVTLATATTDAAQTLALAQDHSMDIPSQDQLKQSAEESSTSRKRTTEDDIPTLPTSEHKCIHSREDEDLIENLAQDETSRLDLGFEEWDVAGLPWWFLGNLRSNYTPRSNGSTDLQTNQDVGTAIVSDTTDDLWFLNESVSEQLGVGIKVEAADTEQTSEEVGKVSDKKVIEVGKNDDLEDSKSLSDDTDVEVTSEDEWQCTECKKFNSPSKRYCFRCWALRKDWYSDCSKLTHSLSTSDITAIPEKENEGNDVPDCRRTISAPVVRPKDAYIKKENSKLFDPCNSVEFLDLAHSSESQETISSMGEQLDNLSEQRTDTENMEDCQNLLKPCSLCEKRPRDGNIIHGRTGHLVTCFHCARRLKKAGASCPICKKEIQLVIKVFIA
Target sequence (Q00987 whole entry, looked up): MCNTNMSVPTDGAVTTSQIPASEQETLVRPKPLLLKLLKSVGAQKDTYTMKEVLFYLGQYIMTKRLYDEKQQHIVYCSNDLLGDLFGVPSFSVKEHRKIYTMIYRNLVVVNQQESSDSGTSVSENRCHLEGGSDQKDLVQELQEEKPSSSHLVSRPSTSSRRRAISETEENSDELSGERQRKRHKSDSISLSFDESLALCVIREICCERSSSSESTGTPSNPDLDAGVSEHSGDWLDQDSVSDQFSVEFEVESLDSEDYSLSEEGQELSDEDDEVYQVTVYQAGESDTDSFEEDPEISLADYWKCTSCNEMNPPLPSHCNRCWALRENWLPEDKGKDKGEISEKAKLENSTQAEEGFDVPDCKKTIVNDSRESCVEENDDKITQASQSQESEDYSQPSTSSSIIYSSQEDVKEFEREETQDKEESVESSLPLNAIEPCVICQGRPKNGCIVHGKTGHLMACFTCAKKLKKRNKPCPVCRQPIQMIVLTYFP
Gli-Sufu antag: antagonists of Gli-Sufu signaling; AID 588413; actives 0.74% (n = 340,000); Sufu-KO-LIGHT fibroblasts, Gli luciferase reporter luminescence; inhibition, % at 5 µM;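 active = inhibition above about 55%, limit read from the data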;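 also: 0% = DMSO-treated cells and 100% = wells with medium but no cells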
Beta apoptosis: blocks beta cell apoptosis | INS-1E cytokine-induced death, ATP luminescence, 48 h; percent of positive-control rescue, neutral wells zero | protection from apoptosis, % (concentration not given with the values) | actives 0.8% (n = 300,000);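 active = Every replicate reaches about 75%, or at least half do and their mean reaches it too, limit read from the data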;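 also: 0% = cytokine-treated negative control wells and 100% = positive control rescue; higher means more ATP so stronger rescue from cytokine killing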
Numbers without * were called inactive; . = not tested or not shown. Shown are actives, neighbours in structure and some others; about 4% of the full set was active somewhere.

SMILES	697 NFkB inh	Jurkat NFkB inh	Mdm2 MdmX PPI	Gli-Sufu antag	Beta apoptosis
COc1cc(Cl)c(C)cc1NC(=O)c1ccc(S(C)(=O)=O)cc1	3	8	25	0	1
N=C1S/C(=C\c2ccccc2F)C(=O)N1c1ccc(F)cc1	-18	-21	1	-12	-3
C/C(=N\Nc1nc(C)cc(-c2ccccc2)n1)c1ccc(O)cc1	-23	-26	26	4	83*
NC(=O)C1CC(=O)N(c2ccc(OCc3ccc(F)cc3)cc2)C1 (configuration not stated)	-10	-58	11	-2	4
CCN(CC)C(=O)Oc1ccc(Br)c2ccccc12	1	2	-22	1	3
COc1ccc(CNC(=O)COC(=O)CN2C(=O)COc3ccccc32)cc1	1	1	-5	-12	.
CCOC(=O)C1=C(C)N=c2s/c(=C/c3cccc([N+](=O)[O-])c3O)c(=O)n2C1c1ccccc1 (configuration not stated)	9	4	45	8	-1
Cc1ccc2oc(C(F)(F)C(F)F)cc(=O)c2c1	2	-18	25	-1	-6
COc1ccc(/C=C/C(=O)c2ccncc2)c2ccccc12	-5	19	35	1	100*
CCOc1ccccc1NC(=O)COC(=O)CCOc1cc(C)ccc1C	9	3	-4	-4	-9
Cc1ccc(NC(=O)c2ccc(=O)[nH]c2)cc1S(=O)(=O)N1CCCCCC1	-7	10	27	2	-3
O=c1[nH]c(NCCCO)nc2c1C1(CCCC1)Cc1ccccc1-2	12	4	15	-2	104*
O=C(NCc1cccnc1)c1ccc(-c2cc3ccccc3oc2=O)cc1	-25	-39	-40	-40	101*
Cc1ccc2nc(-c3ccc(-c4cccc(Cl)c4)cc3)c(NCc3ccccc3)n2c1	-32	-25	-17	5	121*
O=[N+]([O-])c1ccc(N=Nc2c(Cl)cc(O)cc2Cl)cc1	.	.	.	24	122*
Fc1ccc(OCCOCCN2CCNCC2)cc1	5	-9	14	-34	-4
O=C(CSc1nc2c(sc3ccccc32)c(=O)n1CCCN1CCCC1)NCC1CCCO1 (configuration not stated)	-33	-11	6	18	4
CC1(C)CC[C@]2(C(=O)n3ccnc3)CC[C@]3(C)[C@H](C(=O)C=C4[C@@]5(C)C=C(C#N)C(=O)C(C)(C)[C@@H]5CC[C@]43C)[C@@H]2C1	.	.	.	93*	.
Cc1ccc(CCNC(=O)c2nc(CS(=O)(=O)c3ccc(Cl)cc3)no2)cc1	5	-2	18	4	-2
COc1ccc(C(CNC(=O)COc2cc(C)c(Cl)c(C)c2)N2CCCCC2)cc1 (configuration not stated)	-19	21	44	15	.
CCN(CC)CCNC(=O)c1cccc(NC(=O)C(=O)c2cc(Br)ccc2NC(C)=O)c1	24	-9	34	32	-1
Cc1cccc(C(=O)Nc2ccc(C(=O)/C=C/c3cccnc3)cc2)c1	.	.	.	9	101*
Cc1cc(F)ccc1S(=O)(=O)Nc1ccccc1C(=O)Nc1ncn[nH]1	-12	1	10	-29	-2
CC(C)CN(CC(C)C)c1ccc(/C=N/n2cnnc2)cc1[N+](=O)[O-]	-11	9	12	1	0
O=C1C=C(Nc2ccccc2)C(=O)c2ccccc21	-156	-92	-70	-60	84*
SMILES	697 NFkB inh	Jurkat NFkB inh	Mdm2 MdmX PPI	Gli-Sufu antag	Beta apoptosis
NC1=C(Cl)C(=O)c2ccc(S(N)(=O)=O)cc2C1=O	.	.	.	89*	.
N#Cc1c(NC(=O)c2ccccc2Cl)n(Cc2ccccc2)c2nc3ccccc3nc12	.	.	.	5	106*
O=C(Cn1c(-c2ccccc2)c[n+]2ccsc12)c1ccc([N+](=O)[O-])cc1	-31	-14	-15	39	94*
O=C1N(c2ccccc2)C(c2ccccc2)C12CCCCC2 (configuration not stated)	16	.	26	0	.
C=C(C)C(=O)OCC(O)COc1ccc(C(C)(C)c2ccc(OCC(O)COC(=O)C(=C)C)cc2)cc1 (configuration not stated)	-26	0	34	-4	104*
O=C1C(Nc2ccccc2)=C/C(=N/S(=O)(=O)c2cccs2)c2ccccc21	.	.	.	35	105*
O=C(COC(=O)/C=C/c1ccccc1)NCCc1ccc(F)cc1	-4	-7	-15	7	-7
